Unmarked numbers belong to inactive results. Records with an inconclusive call do not appear. The source made the active and inactive calls. Unless noted, calls come from the whole dose curve; as a rule, active = well fitted curve in the direction sought with a large enough effect in the repeat runs; inconclusive = weak or mixed curves; inactive = no such curve, though single readings can be large; an effect the other way counts as inactive or inconclusive.

Consider eight compounds from PubChem BioAssay (Tox21).

Experiment [1] is described as follows: qHTS RealTime-Glo MT Cell Viability Assay in HEK293 cells - 0 hour (AID 1224880). Note: top concentration of the series differs between compounds; nearly all actives have a fitted effect of over 45% in size. An outline of the steps: (§1)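 Tox21 screen in HEK293 using RealTime-Glo MT chemistry, with cells and reagent co-dispensed. Luminescence proportional to viable cell number was captured at intervals during 40 h compound exposure at 37 C.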
The nature of experiment [2]: A CellTox Green Cytotoxicity Assay to monitor cytotoxicity in HEK293 cells - 32 hour (AID 1224881). Note: nearly all actives have a fitted effect of over 40% in size. Note: potency is the fitted concentration of half-maximal effect. An outline of the steps:
(§2)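 Seeding of HEK293 cells together with cytotoxicity dye preceded a 5 h incubation at 37 C/5% CO2. Test compounds in DMSO were then added and fluorescence monitored across 40 h.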

A short description of experiment [3]: A CellTox Green Cytotoxicity Assay to monitor cytotoxicity in HepG2 cells - 0 hour (AID 1224882). Note: nearly all actives have a fitted effect of over 35% in size. An outline of the steps:
(§3)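 Nonlytic assay: viable cells exclude the dye, so fluorescence scales with cell death. HepG2 at 600 cells/well, compounds added after 5 h, signal read across 40 h.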

Experiment [4] can be described thus: A CellTox Green Cytotoxicity Assay to monitor cytotoxicity in HepG2 cells - 32 hour (AID 1224883). Note: nearly all actives have a fitted effect of over 50% in size. Note: potency is the fitted concentration of half-maximal effect. An outline of the steps: as §3
Experiment [5] in a line: A CellTox Green Cytotoxicity Assay to monitor cytotoxicity in HEK293 cells - 8 hour (AID 1224884). Note: nearly all actives have a fitted effect of over 35% in size. An outline of the steps:
as §2

The nature of experiment [6]: qHTS RealTime-Glo MT Cell Viability Assay in HepG2 cells - 16 hour (AID 1224885). Note: nearly all actives have a fitted effect of over 50% in size. An outline of the steps: (§4)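 Tox21 10K library screened in qHTS format on HepG2 cells carrying RealTime-Glo reagents. Compounds were added after a 5 h preincubation, and the luminescent signal from continuous culture was measured repeatedly during 40 h treatment.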
A general note: qHTS replaces the single test concentration by a dilution series.

Experiment [7] can be described thus: qHTS RealTime-Glo MT Cell Viability Assay in HEK293 cells - 8 hour (AID 1224887). Note: top concentration of the series differs between compounds; nearly all actives have a fitted effect of over 50% in size. An outline of the steps:
as §1

A short description of experiment [8]: A CellTox Green Cytotoxicity Assay to monitor cytotoxicity in HEK293 cells - 16 hour (AID 1224888). Note: nearly all actives have a fitted effect of over 35% in size. An outline of the steps: as §2
Experiment [9] can be described thus: A CellTox Green Cytotoxicity Assay to monitor cytotoxicity in HepG2 cells - 8 hour (AID 1224890). Note: nearly all actives have a fitted effect of over 45% in size. An outline of the steps: as §3
A short description of experiment [10]: qHTS assay to identify small molecule antagonists of the estrogen receptor alpha (ER-alpha) signaling pathway using the BG1 cell line in the presence of 0.1 nM 17-beta-estradiol - cell viability counter screen (AID 1259241). Note: nearly all actives have a fitted effect of over 40% in size. Note: potency is the fitted concentration of half-maximal effect. The procedure, abridged: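 Cytotoxicity counter-screen: live-cell protease activity measured by fluorescence (30 min reagent step) in the same wells. Cells were VM7Luc4E2 with endogenous ER-alpha and ERE-driven luciferase, treated 22 hr at 37C alongside 0.1 nM 17beta-estradiol final.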

Experiment [11] is described as follows: qHTS assay to identify small molecule antagonists of the androgen receptor (AR) signaling pathway using the MDA cell line in the presence of 0.5 nM R1881 - cell viability counter screen (AID 1259242). Note: nearly all actives have a fitted effect of over 45% in size. The procedure, abridged:
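R1881 at 0.5 nM final stimulated MDA-kb2 cells during 16 hr compound treatment at 37C. Cytotoxicity read: CellTiter-Fluor fluorescence after 30 min.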

Experiment [12] has as its target Estrogen receptor (Homo sapiens) (UniProt P03372). In words: qHTS assay to identify small molecule antagonists of the estrogen receptor alpha (ER-alpha) signaling pathway using the BG1 cell line in the presence of 0.1 nM 17-beta-estradiol (AID 1259244). Note: nearly all actives have a fitted effect of over 50% in size. Note: potency is the fitted concentration of half-maximal effect. The procedure, abridged:
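VM7Luc4E2; 4xERE-luciferase; 0.1 nM E2 final; 22 h co-incubation, 37C; ONE-Glo luminescence after 30 min at room temperature.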

Experiment [13] in a line: qHTS assay to identify small molecule HDAC inhibitors (AID 1259364). Note: potency is the fitted concentration of half-maximal effect.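 Note: wild-type HCT-116 cells with endogenous class I/II HDAC activity; nearly all actives have a fitted effect of over 45% in size.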 The procedure, abridged: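 Relative class I and II HDAC activity is taken from the luminogenic signal in HCT-116 cells, with compound exposure 2 hr and reagent development 30 min at room temperature.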
Experiment [14] can be described thus: qHTS assay to identify small molecule HDAC inhibitors - cell viability counter screen (AID 1259365). The procedure, abridged:
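CellTiter-Glo luminescence (30 min, room temperature) reported viability after a 2 h compound exposure at 37 C. Cells: wild-type HCT-116, 1,500 per well, seeded the night before.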

Experiment [15] in a line: qHTS assay to identify small molecule antagonists of the sonic hedgehog signaling (Shh) pathway - cell viability counter screen (AID 1259367). Note: nearly all actives have a fitted effect of over 55% in size. Note: potency is the fitted concentration of half-maximal effect. The procedure, abridged:
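Cells: 3T3 Gli1-Luc, 2,000/well, 4 hr pre-incubation. Compounds in DMSO, then conditioned medium. Incubation 24 hr, 37C, 5% CO2. CellTiter-Fluor at 23 hr, 1 hr, fluorescence.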

Experiment [16] in a line: qHTS RealTime-Glo MT Cell Viability Assay in HepG2 cells - 0 hour (AID 1224889). Note: nearly all actives have a fitted effect of over 50% in size. An outline of the steps:
as §4

Experiment [17] is described as follows: qHTS assay to identify small molecule agonists of the sonic hedgehog signaling (Shh) pathway - cell viability counter screen (AID 1259366). Note: nearly all actives have a fitted effect of over 50% in size. Note: potency is the fitted concentration of half-maximal effect. An outline of the steps: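 Cytotoxicity counter screen: CellTiter-Fluor reagent added after 23 h compound exposure, then 1 h at 37C and fluorescence read. Cells were 3T3 Gli1-Luc, seeded 2,000 per well and dosed 4 h post-plating.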

A short description of experiment [18]: qHTS assay to identify small molecule phospholipidosis (PLD) inducers (AID 1259344; active = well fitted curve in the direction sought with a large enough effect; an effect the other way counts as inactive or inconclusive). The procedure, abridged: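 Phospholipidosis is scored by imaging LipidTOX-stained pits in HepG2 cells exposed to compound for 24 h at 37 C; pit counts and integrated intensities per well and per cell serve as outputs.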
A short description of experiment [19]: qHTS RealTime-Glo MT Cell Viability Assay in HEK293 cells - 24 hour (AID 1224886). The procedure, abridged: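 Luminescence generated by NanoLuc from substrate produced by living HEK293 cells served as the viability signal. Each value reflects the reading at its stated time point during continuous 40 h compound exposure at 37 C.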

Sequence of Estrogen receptor (Homo sapiens) (P03372 whole entry, looked up): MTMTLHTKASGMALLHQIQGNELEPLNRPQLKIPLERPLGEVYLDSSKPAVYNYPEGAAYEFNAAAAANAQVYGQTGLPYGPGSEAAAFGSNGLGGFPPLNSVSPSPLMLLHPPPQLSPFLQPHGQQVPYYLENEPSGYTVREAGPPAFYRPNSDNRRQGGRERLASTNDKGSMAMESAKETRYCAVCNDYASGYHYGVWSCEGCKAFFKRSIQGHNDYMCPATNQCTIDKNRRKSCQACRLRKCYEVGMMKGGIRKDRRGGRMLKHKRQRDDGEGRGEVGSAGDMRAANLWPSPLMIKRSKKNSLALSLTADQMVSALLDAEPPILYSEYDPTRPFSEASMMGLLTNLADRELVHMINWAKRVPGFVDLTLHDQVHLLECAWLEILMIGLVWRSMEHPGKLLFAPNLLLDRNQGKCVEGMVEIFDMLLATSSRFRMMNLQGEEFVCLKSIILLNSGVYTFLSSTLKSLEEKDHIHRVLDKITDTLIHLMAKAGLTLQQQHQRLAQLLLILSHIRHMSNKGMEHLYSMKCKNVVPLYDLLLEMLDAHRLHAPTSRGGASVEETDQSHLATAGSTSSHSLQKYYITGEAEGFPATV

On to `COc1ccc(/C=C/c2cc(OC)cc(=O)o2)cc1`, for which the Potency entry in experiment [1], in experiment [2], in experiment [3], in [4], in experiment [5] and in experiment [7] was “inactive” throughout. Moreover, the Potency entry in experiment [8], in experiment [9], in experiment [10], in [11], in experiment [12] and in [15] was “inactive” in each case. The outcome in [6] and in experiment [14] was inactive. In addition, the Potency in [13] was 6260 nM (active).
On to `C=C[Si](OCC)(OCC)OCC`, for which the Potency result in experiment [1], in experiment [2], in experiment [3], in experiment [4], in [5] and in [7] was “inactive” throughout. Also, the Potency entry in experiment [8], in [16], in [9], in experiment [10], in experiment [11] and in [13] was “inactive” throughout. Further, the Potency entry in experiment [15] was “inactive”. The outcome in experiment [6] was inactive.
`COC(=O)C(C)(C)C`: the Potency result in experiment [1], in experiment [2], in experiment [3], in experiment [4], in experiment [5] and in experiment [7] was “inactive” throughout. In addition, the Potency result in [8], in experiment [9], in [10], in experiment [11], in [13] and in experiment [17] was “inactive” in each case. For the same compound, the Potency result in experiment [15] was “inactive”. In addition, the result in experiment [6] was inactive.
Consider `Nc1ncnc2c1ncn2[C@@H]1O[C@H](CO)[C@@H](O)[C@H]1O`, for which the Potency result in experiment [1], in experiment [2], in experiment [3], in [4], in experiment [5] and in [7] was “inactive” throughout. In addition, the Potency entry in experiment [8], in [16], in experiment [9], in [11], in [18] and in experiment [13] was “inactive” throughout. For the same compound, the Potency result in experiment [15] was “inactive”. For the same compound, the outcome in [6] and in experiment [14] was inactive.
Regarding `O=[N+]([O-])c1cccc(I)c1`, the Potency result in experiment [1], in experiment [3], in [4], in [5], in experiment [19] and in experiment [7] was “inactive” throughout. Further, the Potency entry in experiment [8], in experiment [16], in [9], in experiment [10], in [11] and in experiment [12] was “inactive” in each case. Besides, the Potency result in experiment [13], in experiment [17] and in experiment [15] was “inactive” throughout. For the same compound, the call in [6] and in experiment [14] was inactive.
With `CC(C)(C)c1ccc(CCC=O)cc1`, the Potency entry in experiment [1], in experiment [2], in experiment [3], in experiment [5], in experiment [19] and in experiment [7] was “inactive” throughout. For the same compound, the Potency result in experiment [8], in experiment [16], in [9], in [10], in experiment [11] and in experiment [12] was “inactive” throughout. In addition, the Potency result in experiment [13], in experiment [17] and in experiment [15] was “inactive” throughout. Besides, the outcome in experiment [6] and in experiment [14] was inactive.
With `CC(C)=CCC/C(C)=C/C=N/O`, the Potency result in [1], in [3], in [4], in [19], in experiment [9] and in [10] was “inactive” each time. Moreover, the Potency result in [11], in experiment [12], in [13], in experiment [17] and in [15] was “inactive” throughout. The compound was called inactive in experiment [6] and in [14].
For `CC(C)C[C@H](NC(=O)[C@H](Cc1ccccc1)NC(=O)c1cnccn1)B(O)O`, the Potency entry in experiment [1], in [3], in experiment [5], in experiment [7], in experiment [8] and in experiment [16] was “inactive” throughout. The Potency entry in [9], in experiment [18] and in experiment [13] was “inactive” in each case. Further, the Potency is 190 nM (active) in experiment [2]; 23.9 nM (active) in [4]; 266 nM (active) in experiment [10]; 59.6 nM (active) in [12]; 1060 nM (active) in experiment [17]; 5310 nM (active) in experiment [15]. Besides, the outcome in [14] was inactive.
